The source of these data is PubChem BioAssay (NCATS).

The structures appear in SMILES notation. Several values for one entry are separate records, joined by “and”; a condition that tells them apart may be missing. Identical values can stand only once. Inconclusive results are not listed. Activity calls are given as the source filed them. Unless noted, the call rests on the fitted dose curve; in most records, active means well fitted curve in the direction sought with a large enough effect; inconclusive means small, poorly fitted or top-dose-only effect, or another doubt; inactive means no such curve, though single readings can be large; an effect the other way counts as inactive or inconclusive.

Assay [1] in a line: qHTS for Inhibitors of the Functional Ribonucleoprotein Complex (vRNP) of Lassa (LASV) Arenavirus: LASV Primary Screen - GLuc reporter signal (AID 1347082; calls by dose curve; tested in HEK293 reporter line; further: nearly all actives have a fitted effect of over 60% in size; further: potency means the concentration at half of the fitted maximal effect). In general terms: qHTS replaces the single test concentration by a dilution series.
Assay [2] in a line: qHTS for Inhibitors of the Functional Ribonucleoprotein Complex (vRNP) of Lassa (LASV) Arenavirus: Viability assay - alamar blue signal for LASV Primary Screen (AID 1347083; calls by dose curve; tested in HEK293 reporter line; further: nearly all actives have a fitted effect of over 80% in size; further: potency means the concentration at half of the fitted maximal effect).
Assay [3] in a line: qHTS for Inhibitors of the Functional Ribonucleoprotein Complex (vRNP) of Lymphocytic Choriomeningitis Arenaviruses (LCMV): Viability assay - alamar blue signal for LCMV Primary Screen (AID 1347085; calls by dose curve; tested in HEK293 reporter line; further: nearly all actives have a fitted effect of over 80% in size; further: potency means the concentration at half of the fitted maximal effect).
The target of assay [4] is Nucleoprotein (Lymphocytic choriomeningitis virus (strain Armstrong)) (UniProt P09992). Kind of assay: qHTS for Inhibitors of the Functional Ribonucleoprotein Complex (vRNP) of Lymphocytic Choriomeningitis Arenaviruses (LCMV): LCMV Primary Screen - GLuc reporter signal (AID 1347086; calls by dose curve; further: nearly all actives have a fitted effect of over 70% in size; further: potency means the concentration at half of the fitted maximal effect).
A short description of assay [5]: qHTS of pediatric cancer cell lines to identify multiple opportunities for drug repurposing: Primary screen for TC32 cells (AID 1347089). Further: nearly all actives have a fitted effect of over 60% in size. Further: potency means the concentration at half of the fitted maximal effect. Put shortly: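 TC32 cells, 500-1,000/well in growth medium, compound-treated 48 h at 37 °C; viability from CellTiter-Glo luminescence. Primary screen: MIPE 11-point (0.78 nM–46 µM final), NPC 8-point (0.59 nM–46 µM final); confirmatory at 11-point dilutions.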

A short description of assay [6]: qHTS of pediatric cancer cell lines to identify multiple opportunities for drug repurposing: Primary screen for DAOY cells (AID 1347090). Further: nearly all actives have a fitted effect of over 55% in size. Further: potency means the concentration at half of the fitted maximal effect. Put shortly:
(§1)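 Eight- or eleven-point concentration series, 48 h treatment at 37 degrees C in growth media; readout CellTiter-Glo luminescence. Potency and efficacy were taken from the concentration-response curves.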

Assay [7] is described as follows: qHTS of pediatric cancer cell lines to identify multiple opportunities for drug repurposing: Primary screen for SJ-GBM2 cells (AID 1347091). Further: potency means the concentration at half of the fitted maximal effect. Put shortly:
as §1

A short description of assay [8]: qHTS of pediatric cancer cell lines to identify multiple opportunities for drug repurposing: Primary screen for A673 cells (AID 1347092). Further: nearly all actives have a fitted effect of over 45% in size. Further: potency means the concentration at half of the fitted maximal effect. Put shortly:
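A673 cells (500-1,000 cells/well) were treated 48 hours at 37 degrees C with compounds at 11-point (0.78 nM to 46 µM) or 8-point (0.59 nM to 46 µM) dilutions. Viability read by CellTiter-Glo luminescence; concentration-response curves fitted.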

Assay [9] in a line: qHTS of pediatric cancer cell lines to identify multiple opportunities for drug repurposing: Primary screen for SK-N-MC cells (AID 1347093). Further: potency means the concentration at half of the fitted maximal effect. Put shortly: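 Metabolically active cells were quantified by ATP-dependent luminescence (CellTiter-Glo, 15 min at room temperature) following 48 h treatment. Cells had been plated at 500-1,000 per well and settled for 5 h beforehand.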
Assay [10] can be described thus: qHTS of pediatric cancer cell lines to identify multiple opportunities for drug repurposing: Primary screen for BT-37 cells (AID 1347094). Further: potency means the concentration at half of the fitted maximal effect. In outline:
(§2)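 Plated cells (500-1,000 per well, growth media) were allowed to settle for 5 hours, treated with compound dilutions for 48 hours, then lysed with CellTiter-Glo for 15 min at room temperature before luminescence reading.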

The nature of assay [11]: qHTS of pediatric cancer cell lines to identify multiple opportunities for drug repurposing: Primary screen for NB-EBc1 cells (AID 1347095). Further: potency means the concentration at half of the fitted maximal effect. In outline: as §2
Assay [12] is described as follows: qHTS of pediatric cancer cell lines to identify multiple opportunities for drug repurposing: Primary screen for U-2 OS cells (AID 1347096). Further: nearly all actives have a fitted effect of over 50% in size. Put shortly: (§3)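 Cells (500-1,000/well) in growth media were settled 5 h at 37 degrees C, then given compounds for 48 h. Viability was read as CellTiter-Glo luminescence. Primary runs used MIPE at 11 points (0.78 nM-46 µM) and NPC at 8 points (0.59 nM-46 µM); follow-ups used 11 points.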

Assay [13] can be described thus: qHTS of pediatric cancer cell lines to identify multiple opportunities for drug repurposing: Primary screen for SK-N-SH cells (AID 1347098). Further: nearly all actives have a fitted effect of over 65% in size. Further: potency means the concentration at half of the fitted maximal effect. Put shortly:
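Cells (500-1,000/well) rested 5 h, then received compounds for 48 h; metabolically active cells were measured by CellTiter-Glo luminescence. Final concentrations spanned up to 46 µM (MIPE, 11-point) or 0.59 nM-46 µM (NPC, 8-point) in primary screens, 11-point in follow-ups.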

The nature of assay [14]: qHTS of pediatric cancer cell lines to identify multiple opportunities for drug repurposing: Primary screen for NB1643 cells (AID 1347099). Further: nearly all actives have a fitted effect of over 50% in size. Further: potency means the concentration at half of the fitted maximal effect. Put shortly: as §2
A short description of assay [15]: qHTS of pediatric cancer cell lines to identify multiple opportunities for drug repurposing: Primary screen for LAN-5 cells (AID 1347100). Put shortly:
as §3

A short description of assay [16]: qHTS of pediatric cancer cell lines to identify multiple opportunities for drug repurposing: Primary screen for Saos-2 cells (AID 1347097). Further: nearly all actives have a fitted effect of over 40% in size. Further: potency means the concentration at half of the fitted maximal effect. In outline: as §2

Sequence of Nucleoprotein (Lymphocytic choriomeningitis virus (strain Armstrong)) (P09992 whole entry, looked up): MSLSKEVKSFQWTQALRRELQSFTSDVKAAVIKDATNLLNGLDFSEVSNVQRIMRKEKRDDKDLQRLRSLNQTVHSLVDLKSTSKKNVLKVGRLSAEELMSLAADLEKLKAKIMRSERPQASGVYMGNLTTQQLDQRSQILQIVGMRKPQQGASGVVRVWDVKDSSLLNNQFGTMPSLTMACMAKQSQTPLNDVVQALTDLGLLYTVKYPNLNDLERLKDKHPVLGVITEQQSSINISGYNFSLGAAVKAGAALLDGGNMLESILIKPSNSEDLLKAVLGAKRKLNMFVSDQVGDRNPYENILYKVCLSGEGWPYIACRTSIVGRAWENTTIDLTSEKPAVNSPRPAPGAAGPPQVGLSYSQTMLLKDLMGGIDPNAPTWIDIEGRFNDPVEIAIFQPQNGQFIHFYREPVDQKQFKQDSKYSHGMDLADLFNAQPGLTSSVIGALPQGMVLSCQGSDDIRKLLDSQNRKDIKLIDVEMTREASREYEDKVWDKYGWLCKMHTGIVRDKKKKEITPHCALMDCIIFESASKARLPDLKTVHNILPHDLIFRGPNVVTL

Turning to `O=C(O)CCCCCCNC1c2ccccc2CCc2ccccc21`, the Potency result in [1], in [2], in assay [3], in assay [4], in [5] and in assay [6] was “inactive” each time. Moreover, the Potency result in assay [7], in assay [8], in [9], in assay [10], in assay [11] and in [12] was “inactive” throughout. Further, the Potency entry in [13], in assay [14] and in assay [15] was “inactive” each time.

For `CCc1ccc(C2CCNCC2)cc1`, the Potency entry in [1], in [2], in assay [3], in [4], in [5] and in assay [6] was “inactive” throughout. The Potency entry in assay [7], in assay [8], in assay [9], in assay [10], in [11] and in [12] was “inactive” in each case. Also, the Potency result in assay [16], in [13], in [14] and in [15] was “inactive” each time.

On to `Oc1c(Br)cc(Br)cc1Br`, for which the Potency result in assay [1], in [2], in [3], in assay [4], in assay [5] and in [6] was “inactive” in each case. Besides, the Potency result in assay [7], in assay [8], in assay [9], in [10], in assay [11] and in [12] was “inactive” in each case. Moreover, the Potency result in assay [16], in assay [13], in assay [14] and in assay [15] was “inactive” in each case.

`C/C=C/c1ccc(O)c(OC)c1`: the Potency entry in assay [1], in assay [2], in assay [3] and in [4] was “inactive” throughout.

Turning to `COP(=O)(OC)C(O)C(Cl)(Cl)Cl` (stereo not given), the Potency entry in assay [1], in assay [2], in assay [3], in assay [4], in assay [5] and in assay [6] was “inactive” in each case. In addition, the Potency entry in assay [7], in assay [8], in assay [9], in assay [10], in [11] and in assay [12] was “inactive” each time. For the same molecule, the Potency entry in assay [16], in [13], in assay [14] and in assay [15] was “inactive” each time.

On to `C[C@@H]1C[C@@H]([C@H](O)CC2CC(=O)NC(=O)C2)C(=O)[C@@H](C)C1`, for which the Potency in assay [1] was 0.968 µM (active); in [2], 158 nM (active) and 432 nM (active); in assay [3], 1.09 µM (active); in assay [4], 1.37 µM (active); in assay [5], 664 nM (active) and 523 nM (active); in assay [6] it was 1.06 µM (active) and 1.18 µM (active). In addition, the Potency in [7] is 266 nM (active) and 235 nM (active); in [8], 668 nM (active) and 372 nM (active); in assay [9], 84.1 nM (active) and 74.3 nM (active); in [10] it was 437 nM (active) and 385 nM (active); in assay [11] it was 841 nM (active) and 3.32 µM (active); in assay [16] it was 1.87 µM (active). The Potency in assay [13] was 4.86 µM (active) and 8.57 µM (active); in assay [14], 0.296 µM (active).

Turning to `CCC1(c2cccc(O)c2)CCCCN(C)C1` (stereo not given), the Potency entry in assay [1], in [2], in assay [3], in [4], in [5] and in assay [6] was “inactive” each time. Besides, the Potency result in assay [7], in assay [8], in [9], in assay [10], in assay [11] and in [12] was “inactive” in each case. Moreover, the Potency result in assay [13], in [14] and in assay [15] was “inactive” in each case.

For `C[C@]12CC[C@H]3[C@@H](CCC4=CC(=O)CC[C@@H]43)[C@@H]1CC[C@@H]2O`, the Potency result in [1], in [2], in [3], in [4], in assay [5] and in assay [6] was “inactive” in each case. In addition, the Potency entry in assay [7], in assay [8], in assay [9], in assay [10], in assay [11] and in assay [12] was “inactive” throughout. In addition, the Potency result in [16], in [14] and in assay [15] was “inactive” throughout.

For the molecule `C[C@]12CC[C@H](O)CC1=CC[C@@H]1[C@@H]2CC[C@]2(C)C(=O)CC[C@@H]12`, the Potency entry in assay [1], in assay [2], in assay [3], in [4], in assay [5] and in assay [6] was “inactive” each time. Moreover, the Potency result in assay [7], in assay [8], in assay [9], in assay [10], in assay [11] and in [12] was “inactive” each time. Further, the Potency entry in assay [16], in assay [13], in assay [14] and in assay [15] was “inactive” each time.

In the case of `C[N+](C)(C)CCOC(=O)C(O)(c1ccccc1)c1ccccc1`, the Potency entry in [1], in assay [2], in assay [3], in assay [4], in assay [5] and in assay [6] was “inactive” each time. Moreover, the Potency result in assay [7], in assay [8], in assay [9], in assay [10], in [11] and in assay [12] was “inactive” throughout. Further, the Potency entry in assay [16], in assay [13], in assay [14] and in [15] was “inactive” throughout.

As to `CCN(CC)CCNC(C(=O)OCCC(C)C)c1ccccc1` (stereo not given), the Potency entry in assay [1], in assay [2], in assay [3] and in [4] was “inactive” in each case.

Take `O=c1n(Cl)c(=O)n(Cl)c(=O)n1Cl`: the Potency entry in assay [1], in assay [2], in [3], in assay [4], in assay [5] and in assay [6] was “inactive” in each case. Also, the Potency entry in assay [7], in assay [8], in [9], in assay [10], in assay [11] and in [16] was “inactive” throughout. Besides, the Potency entry in assay [13], in assay [14] and in [15] was “inactive” throughout.

On to `C[C@]12CC[C@H]3[C@@H](CCC4=CC(=O)CC[C@@]43C)[C@@H]1CC[C@@H]2C(=O)O`, for which the Potency entry in assay [1], in assay [2], in assay [3], in assay [4], in assay [5] and in assay [6] was “inactive” each time. For the same molecule, the Potency entry in assay [7], in assay [9], in assay [10], in assay [11], in assay [12] and in assay [16] was “inactive” throughout. Also, the Potency result in [13], in assay [14] and in assay [15] was “inactive” throughout.

On to `CN1C(=O)CN=C(c2ccccc2)c2cc([N+](=O)[O-])ccc21`, for which the Potency entry in assay [1], in [2], in [3], in assay [4], in assay [5] and in assay [6] was “inactive” in each case. The Potency result in assay [7], in assay [8], in assay [10], in [11], in [12] and in [16] was “inactive” throughout. For the same molecule, the Potency entry in assay [13], in assay [14] and in assay [15] was “inactive” in each case.

Turning to `C#C[C@]1(O)C=C[C@H]2[C@@H]3CCC4=CC(=O)CC[C@@H]4[C@H]3CC[C@@]21CC`, the Potency result in assay [1], in assay [2], in assay [3], in assay [4], in assay [5] and in assay [6] was “inactive” throughout. Also, the Potency entry in assay [7], in assay [8], in assay [9], in assay [10], in assay [12] and in assay [16] was “inactive” each time. Besides, the Potency entry in [13], in assay [14] and in assay [15] was “inactive” each time.

With `O=C(O)Cc1ccccc1`, the Potency result in [1], in assay [2], in assay [3], in assay [4], in assay [5] and in assay [6] was “inactive” each time. The Potency result in [7], in assay [8], in assay [10], in [11], in assay [16] and in assay [13] was “inactive” throughout. The Potency entry in [14] and in assay [15] was “inactive” throughout.

As to `CCOC(C(=O)OCCN(C)C)(c1ccccc1)c1ccccc1`, the Potency entry in assay [1], in assay [2], in [3], in [4], in assay [5] and in assay [6] was “inactive” in each case. Moreover, the Potency result in assay [7], in assay [8], in assay [10], in assay [11], in assay [12] and in assay [16] was “inactive” throughout. The Potency result in assay [13], in assay [14] and in assay [15] was “inactive” throughout.

As to `COc1cc(N)c(Cl)cc1C(=O)NC1CN2CCC1CC2` (stereo not given), the Potency entry in [1], in assay [2], in [3], in assay [4], in assay [5] and in assay [6] was “inactive” each time. Also, the Potency entry in [7], in assay [9], in assay [10], in assay [11], in assay [16] and in assay [13] was “inactive” each time. The Potency entry in [14] and in assay [15] was “inactive” each time.
